Where “and” joins values, the source holds several entries; their conditions need not be identical. Equal entries are not always repeated.
Assays:
[1] = target: CDK3/Cyclin E (Homo sapiens) (UniProt P24864+Q00526); conditions: at 1 µM;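 further: each figure is a mean percent inhibition of the CDK3/cyclin E complex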
[2] = target: Cyclin-dependent kinase 4 (Homo sapiens) (UniProt P11802); conditions: at 0.1 µM
[3] = target: Cyclin-dependent kinase 4 (Homo sapiens) (UniProt P11802); conditions: at 1 µM
[4] = target: Cyclin-dependent kinase 5 (Homo sapiens) (UniProt Q00535); conditions: at 0.1 µM
[5] = target: Cyclin-dependent kinase 5 (Homo sapiens) (UniProt Q00535); conditions: at 1 µM
[6] = target: Cyclin-dependent kinase 6 (Homo sapiens) (UniProt Q00534); conditions: at 0.1 µM
[7] = target: Cyclin-dependent kinase 6 (Homo sapiens) (UniProt Q00534); conditions: at 1 µM
[8] = target: Dual specificity protein kinase CLK2 (Homo sapiens) (UniProt P49760); conditions: at 0.1 µM
[9] = target: Dual specificity protein kinase CLK2 (Homo sapiens) (UniProt P49760); conditions: at 1 µM
[10] = target: Dual specificity protein kinase CLK3 (Homo sapiens) (UniProt P49761); conditions: at 0.1 µM
Sequence of Dual specificity protein kinase CLK3 (Homo sapiens) (P49761 whole entry, looked up): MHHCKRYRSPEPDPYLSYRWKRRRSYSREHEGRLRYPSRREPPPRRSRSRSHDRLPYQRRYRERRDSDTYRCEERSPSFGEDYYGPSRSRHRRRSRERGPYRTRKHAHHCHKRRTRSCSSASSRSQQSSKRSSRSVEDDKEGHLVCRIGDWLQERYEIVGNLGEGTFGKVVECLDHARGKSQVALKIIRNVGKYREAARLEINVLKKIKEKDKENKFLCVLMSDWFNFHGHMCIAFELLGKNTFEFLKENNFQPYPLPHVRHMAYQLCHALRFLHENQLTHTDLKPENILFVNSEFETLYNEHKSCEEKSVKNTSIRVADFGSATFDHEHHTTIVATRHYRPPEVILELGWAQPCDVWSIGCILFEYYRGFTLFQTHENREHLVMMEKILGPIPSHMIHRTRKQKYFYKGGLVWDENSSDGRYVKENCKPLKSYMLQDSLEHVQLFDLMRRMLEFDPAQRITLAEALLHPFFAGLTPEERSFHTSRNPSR

Sequence of Cyclin-dependent kinase 5 (Homo sapiens) (Q00535 whole entry, looked up): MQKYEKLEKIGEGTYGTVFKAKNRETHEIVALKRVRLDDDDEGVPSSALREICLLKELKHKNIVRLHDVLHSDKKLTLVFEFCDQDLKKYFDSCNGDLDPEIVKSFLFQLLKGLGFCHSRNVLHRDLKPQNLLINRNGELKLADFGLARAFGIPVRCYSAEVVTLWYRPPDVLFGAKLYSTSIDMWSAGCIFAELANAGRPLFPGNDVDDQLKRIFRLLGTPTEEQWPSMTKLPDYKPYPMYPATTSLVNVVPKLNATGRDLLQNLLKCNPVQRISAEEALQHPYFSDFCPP
Sequence of CDK3/Cyclin E (Homo sapiens) (P24864 whole entry, looked up): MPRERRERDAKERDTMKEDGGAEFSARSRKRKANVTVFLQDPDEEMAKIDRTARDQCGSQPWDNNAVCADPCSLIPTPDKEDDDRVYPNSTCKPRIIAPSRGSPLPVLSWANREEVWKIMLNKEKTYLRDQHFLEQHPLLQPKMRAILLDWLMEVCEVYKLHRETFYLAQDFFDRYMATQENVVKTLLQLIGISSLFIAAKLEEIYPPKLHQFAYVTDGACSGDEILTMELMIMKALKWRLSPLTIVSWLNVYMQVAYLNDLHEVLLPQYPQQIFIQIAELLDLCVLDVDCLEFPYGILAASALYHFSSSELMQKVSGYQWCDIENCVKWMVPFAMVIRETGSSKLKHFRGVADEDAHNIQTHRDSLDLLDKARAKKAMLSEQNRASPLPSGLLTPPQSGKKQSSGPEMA
Sequence of CDK3/Cyclin E (Homo sapiens) (Q00526 whole entry, looked up): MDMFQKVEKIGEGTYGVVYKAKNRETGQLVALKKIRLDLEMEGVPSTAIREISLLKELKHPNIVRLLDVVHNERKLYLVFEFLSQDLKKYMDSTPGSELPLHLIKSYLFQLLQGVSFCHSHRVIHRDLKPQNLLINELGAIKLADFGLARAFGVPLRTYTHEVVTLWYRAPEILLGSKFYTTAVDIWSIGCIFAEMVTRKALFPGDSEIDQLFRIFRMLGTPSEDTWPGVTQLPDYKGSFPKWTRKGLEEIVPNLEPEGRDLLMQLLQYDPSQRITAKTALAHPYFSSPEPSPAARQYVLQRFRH
Sequence of Cyclin-dependent kinase 6 (Homo sapiens) (Q00534 whole entry): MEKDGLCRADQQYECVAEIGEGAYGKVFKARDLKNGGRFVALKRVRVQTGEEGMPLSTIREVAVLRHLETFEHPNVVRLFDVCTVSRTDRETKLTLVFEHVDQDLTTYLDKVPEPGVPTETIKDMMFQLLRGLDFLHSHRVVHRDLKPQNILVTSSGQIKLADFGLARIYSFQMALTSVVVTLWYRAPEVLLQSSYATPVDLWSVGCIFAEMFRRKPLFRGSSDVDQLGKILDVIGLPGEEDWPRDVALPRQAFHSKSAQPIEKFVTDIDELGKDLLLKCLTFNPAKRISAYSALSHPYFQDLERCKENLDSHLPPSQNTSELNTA
Sequence of Cyclin-dependent kinase 4 (Homo sapiens) (P11802 whole entry): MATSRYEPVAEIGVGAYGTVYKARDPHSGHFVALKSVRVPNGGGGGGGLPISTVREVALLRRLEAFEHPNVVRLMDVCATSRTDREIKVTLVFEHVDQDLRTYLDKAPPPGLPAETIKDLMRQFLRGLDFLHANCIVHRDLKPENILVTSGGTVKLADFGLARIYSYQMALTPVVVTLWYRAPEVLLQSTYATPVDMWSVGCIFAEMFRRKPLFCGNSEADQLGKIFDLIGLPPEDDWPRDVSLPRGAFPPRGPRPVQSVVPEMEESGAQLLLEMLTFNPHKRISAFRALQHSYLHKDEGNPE
Sequence of Dual specificity protein kinase CLK2 (Homo sapiens) (P49760 whole entry, looked up): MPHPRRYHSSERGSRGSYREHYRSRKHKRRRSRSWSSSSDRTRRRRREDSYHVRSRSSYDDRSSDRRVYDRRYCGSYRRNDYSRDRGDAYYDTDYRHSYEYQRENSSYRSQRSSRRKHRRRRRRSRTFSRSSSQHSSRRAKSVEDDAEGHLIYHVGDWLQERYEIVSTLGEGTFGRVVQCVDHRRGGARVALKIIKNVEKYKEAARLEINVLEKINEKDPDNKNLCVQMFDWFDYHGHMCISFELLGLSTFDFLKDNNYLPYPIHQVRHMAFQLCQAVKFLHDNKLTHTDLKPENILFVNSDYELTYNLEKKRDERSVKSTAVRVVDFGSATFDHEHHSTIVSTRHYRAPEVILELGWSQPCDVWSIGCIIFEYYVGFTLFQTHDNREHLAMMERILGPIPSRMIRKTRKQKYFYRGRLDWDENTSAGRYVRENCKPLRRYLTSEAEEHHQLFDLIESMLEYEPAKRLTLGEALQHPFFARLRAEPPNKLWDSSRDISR

| Structure (SMILES) | inhibition [1] | inhibition [2] | inhibition [3] | inhibition [4] | inhibition [5] | inhibition [6] | inhibition [7] | inhibition [8] | inhibition [9] | inhibition [10] |
| --- | --- | --- | --- | --- | --- | --- | --- | --- | --- | --- |
| NC(=O)c1ccc2c(-c3ccnc(NCCCO)n3)c(-c3ccc(F)cc3)nn2c1 | -1.28% | 3.3% | 4.76% | 0.91% | 0.98% | -6.31% | 1.97% | 2.88% | 2.32% | 0.97% |
| NS(=O)(=O)c1cccc(N/C=C2\C(=O)Nc3ccccc32)c1 | 11.3% | 5.5% | 18.1% | 2.87% | 16.5% | 2.67% | 55.6% | 2.13% | 13.7% | 1.92% |
| COC(=O)Nc1nc2ccc(Oc3ccc(NC(=O)Nc4cc(C(F)(F)F)ccc4F)cc3)cc2s1 | -0.71% | 0.7% | 2.02% | 0.77% | 1.66% | 0.38% | 2.05% | 0.47% | 3.04% | 0.06% |
| COC(=O)Nc1nc2cc(Oc3ccc(NC(=O)Nc4ccccc4)cc3)ccc2[nH]1 | -3.23% | 0.66% | 1.41% | 0.28% | 0.86% | 0.73% | -1.23% | 1.75% | -1.36% | 1.37% |
| CS(=O)(=O)Nc1ccc(-c2cc(-c3ccccc3)cc(C(N)=O)c2N)cc1 | -1.91% | 0.62% | 1.63% | 0.11% | 0.2% | -0.52% | -0.55% | 0.11% | 2.34% | 0.2% |
| CCOc1ccc2c(-c3ccnc(Nc4cc(OC)cc(C(F)(F)F)c4)n3)cnn2n1 | 3.56% | 1.15% | 6.68% | 2.44% | 9.18% | 2.68% | 7.59% | 81.2% | 96.3% | 3.69% |
| OCCCNc1nccc(-c2c(-c3ccc(F)cc3)nn3cc(C(F)(F)F)ccc23)n1 | 0.86% | 0.94% | 3.36% | 2.06% | 3.96% | 1.79% | 5.92% | 0.1% | 1.15% | 0.35% |
| CC(C)c1ccc(-c2cc(-c3c[nH]nc3-c3ccccn3)ccn2)cc1 | -1.28% | 1.25% | 1.46% | 0.18% | 0.36% | -1.5% | 1.16% | 0.9% | -0.14% | 0.15% |
| CCN1CCC(C(=O)Nc2n[nH]c3nnc(-c4cccc(F)c4F)cc23)CC1 | 16.7% | 5.92% | 36.6% | 2.96% | 14.1% | 5.64% | 28.9% | -0.21% | 2.56% | 1.25% |
| Nc1nccc(-c2c(-c3ccc(F)cc3)ncn2C2CCNCC2)n1 | -1.14% and -1.16% | 0.24% and -0.14% | 0.89% and 0.97% | 0.29% and 0.63% | 1.43% and 1.29% | -5.67% and 1.15% | -4.19% and 1.96% | 2.07% and 0.24% | 11.9% and 2.02% | -0.13% and 1.41% |
| CS(=O)(=O)CCNCc1ccoc1-c1ccc2ncnc(Nc3ccc(OCc4ccccc4)cc3)c2c1 | -1.1% | 0.34% | 2.91% | 0.75% | 1.14% | -0.43% | 5.44% | 0.36% | -2.93% | -0.17% |
| CCS(=O)(=O)c1ccc(OC)c(Nc2ncc(-c3cccc(C(C)=O)c3)o2)c1 | 1.82% | 2.53% | 3.06% | 1.03% | 3.09% | 4.78% | 5.56% | 28.6% | 82.8% | 1.61% |
| Cc1c2ccc(N(C)c3ccnc(Nc4cccc(S(N)(=O)=O)c4)n3)cc2nn1C | 2.13% | -3.55% | 9.57% | -1.58% | 0.35% | -1.51% | 15.3% | 1.61% | 0.97% | -1.14% |
| CNC(=O)c1ncccc1Nc1nc(Nc2cc3c(cc2OC)CCCN3C(=O)CN(C)C)nc2[nH]ccc12 | 1.69% | 5.18% | 11.4% | 3.84% | 6.35% | 3.87% | 7.17% | 54.3% | 93.1% | 1.98% |
| FC(F)(F)CNc1nccc(-c2cnn3ncccc23)n1 | 11.2% | 2.33% | 10.8% | 3.62% | 22.9% | 0.9% | 3.37% | 5.19% | 51% | 0.47% |
| COc1cc(Nc2ncc(-c3ccccc3)o2)cc(OC)c1 | 6.13% | 3.96% | 14.9% | -0.03% | 6.57% | 4.07% | 29.8% | 2.97% | 2.12% | 0.59% |

| Structure (SMILES) | inhibition [1] | inhibition [2] | inhibition [3] | inhibition [4] | inhibition [5] | inhibition [6] | inhibition [7] | inhibition [8] | inhibition [9] | inhibition [10] |
| --- | --- | --- | --- | --- | --- | --- | --- | --- | --- | --- |
| CCS(=O)(=O)c1ccc(OC)c(Nc2ncc(-c3cccc(F)c3)o2)c1 | -2.15% | 2.69% | 4.19% | 0.21% | 1.39% | 3.05% | 1.82% | 13% | 63.1% | 2.49% |
| CNC(=O)c1sc(-n2cnc3cc(OC)c(OC)cc32)cc1OCc1ccccc1C(F)(F)F | -1.01% | 1.64% | 3.5% | 0.36% | 1.5% | -0.46% | 1.53% | 1.74% | -1.57% | 0.24% |
| CS(=O)(=O)CCNCc1ccc(-c2ccc3ncnc(Nc4ccc(OCc5cccc(C(F)(F)F)c5)cc4)c3c2)o1 | 1.01% | 3.72% | 2.89% | 0.15% | 0.08% | 0.44% | 1.5% | 0.99% | 1.97% | 1.09% |
| CC1(C)CC(n2cnc(-c3ccc(F)cc3)c2-c2ccnc(N)n2)CC(C)(C)N1 | -0.65% | 1.99% | 2.08% | 0.25% | 0.14% | -2.02% | 1.29% | 0.85% | 0.02% | 0.82% |
| COc1cccc(-n2ncc3c(N/N=C/c4ccc(C(=O)NCCN(C)C)cc4)ncnc32)c1 | 50.1% | 40.6% | 71.4% | 37.9% | 74.3% | 47.9% | 81.5% | 21.6% | 73.7% | 5.88% |
| COc1cc2c(cc1Nc1nc(Nc3cccc(F)c3C(N)=O)c3cc[nH]c3n1)N(C(=O)CN1CCN(C(C)C)CC1)CC2 | -0.76% | 1.15% | 1.2% | 0.64% | 0.27% | -4.06% | -0.78% | 6.86% | 45.4% | 0.88% |
| c1ccc(-c2n[nH]cc2-c2ccnc(-c3ccc(OCCn4ccnc4)cc3)c2)nc1 | 0.94% | 1.86% | 6.97% | 1.11% | 4.49% | 1.43% | 10% | 0.61% | 1.21% | 3.95% |
| Cc1ccc(-c2cc3c(NC(=O)C4CC4)ncnc3o2)cc1 | -0.64% | 3.36% | 4.97% | 1.87% | 3.17% | 1.55% | 3.23% | -0.87% | 6.08% | 2.11% |
| c1cnn2ncc(-c3ccnc(NCCCN4CCOCC4)n3)c2c1 | -0.22% | 2.24% | 7.97% | 0.21% | 2.95% | -1.7% | 2.95% | 1.77% | 6.81% | 0.39% |
| CCCNc1cccc(-n2ncc3c(N/N=C/c4ccncc4)ncnc32)c1 | 9.63% | 0.2% | 9.54% | 1.35% | 12.6% | 3.25% | 10.1% | 3.08% | 10.9% | 0.61% |
| CC1=C(C(=O)Nc2ccc3[nH]nc(C)c3c2)C(c2ccc(C(F)(F)F)cc2)CC(=O)N1 (stereo not given) | 1.51% | 4.22% | 7.29% | 2.58% | 6.22% | 7.14% | 10.2% | 1.85% | 9.04% | 2.28% |
| CCn1c(-c2nonc2N)nc2cncc(C(=O)NCCNC)c21 | 0.12% | 1.73% | 3.94% | -0.65% | 0.97% | -0.66% | 1.38% | 1.2% | 10.5% | -2.71% |
| COc1c(C(N)=O)cc(-c2ccc(Cl)cc2)cc1-c1ccc(S(N)(=O)=O)cc1 | -0.77% | 3.98% | 3.06% | 0.65% | 0.17% | -0.9% | -0.36% | 3.22% | 5.16% | 0.71% |
| O=C(Nc1n[nH]c2nnc(-c3cccnc3)cc12)C1CC1 | 81.4% | 13.7% | 56.1% | 27.2% | 69.2% | 19.7% | 64.6% | 5.98% | 43.4% | 0.24% |
| CN(c1ccc(NC(=O)NCCN2CCOCC2)cc1)c1ccnc(Nc2ccc(CS(C)(=O)=O)cc2)n1 | 0.92% | 0.98% | 2.06% | 0.44% | 2.44% | 5.26% | 4.21% | -0.8% | 2.52% | 0.77% |
